Values joined by “and” are separate entries in the source; they are usually repeats but may differ in a detail not shown here. Identical values can stand only once. Inconclusive results are not listed. A number with no mark means an inactive call. Active and inactive are the calls of the source. Calls come from the whole dose curve; as a rule, active = well fitted cell-killing curve with a large enough effect in the repeat runs; inconclusive = weak or mixed curves, or effect the other way; inactive = flat fitted curve, though single readings scatter.
Assay: qHTS RealTime-Glo MT Cell Viability Assay in HEK293 cells - 40 hour (AID 1224874); note: nearly all actives have a fitted effect of over 50% in size
Details: RealTime-Glo luminescence; max response: stronger effect = lower value
In short: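 HEK293 cells mixed with RealTime-Glo reagents (NanoLuc plus cell-permeant prosubstrate) at 600 cells/well, preincubated 5 h at 37 C/5% CO2, then given 23 nL compound in DMSO. Nonlytic luminescence from viable cells was read at 0, 8, 16, 24, 32 and 40 h.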
% is set by controls: 0 for no effect and ±100 for the full control effect; potency is the fitted concentration of half-maximal effect.

| Compound | max response | Potency |
| --- | --- | --- |
| CN(C)Cc1ccccc1O | 3.13% | – |
| CC(CCc1ccccc1)NCC(O)c1ccc(O)c(C(N)=O)c1 (stereo not given) | 0.74% | – |
| C#C[C@]1(O)CC[C@H]2[C@@H]3[C@H](C)CC4=C(CCC(=O)C4)[C@H]3CC[C@@]21C | -25.5% | – |
| COC(C)=O | -13.9% | – |
| CC1(C)CCC[C@]2(C)[C@H]3CC(=O)O[C@]3(C)CC[C@@H]12 | -15.3% | – |
| CC(C)(C)C1CCC(=O)CC1 | 0.275% | – |
| CC(C)CCOC(=O)/C=C/c1ccccc1 | -4.61% | – |
| Cc1ccc(C(=O)O)cc1 | 10% | – |
| Nc1ccc(Oc2ccc(Cl)cc2)cc1 | – | 21.4 µM (active) |
| CC[C@H](C)COC(=O)/C=C/c1ccc(N=Cc2ccc(OC)cc2)cc1 | – | 21.8 µM (active) |
| CCCC(=O)OC(C)(C)Cc1ccccc1 | -22.8% | – |
| C=CCCC(=O)/C=C/C1C(C)=CCCC1(C)C (stereo not given) | -12.7% | – |
| CCCC(=O)OCCc1ccccc1 | 5.68% | – |
| CCCCOC(=O)CC | 2.07% | – |
| O=C(O)c1cc(O)c2ccccc2c1O | – | 38.9 µM (active) |
| CC(C)(C)CC(C)(C)c1ccc(Nc2ccc(C(C)(C)CC(C)(C)C)cc2)cc1 | 9% | – |
| CC(C(=O)O)c1ccc2c(c1)[nH]c1ccc(Cl)cc12 (stereo not given) | 1.73% | – |
| COc1cc2nc(N3CCN(C(=O)c4ccco4)CC3)nc(N)c2cc1OC | -18.8% | – |
| OCC(F)(F)F | 19.1% | – |
| C=Cc1cccc(C)c1 | -2.09% and 3.82% | – |

Reference: PubChem BioAssay (Tox21)
